# Test results as given in PubChem BioAssay (NCI).
# The panel holds about 83,000 compounds, 20% with a hit somewhere; the sample as a whole holds those more often.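 Growth was measured after 48 h exposure to one concentration of compound in 96-well plates. Values under 10 count as active.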 Active and inactive are the calls of the source.
# Tested on: HOP-92 NSCLC
# Assay: NCI-60 one-dose screen, 48 h (100 = growth as untreated, 0 = no growth, -100 = all killed)
# Conditions: 10 µM unless noted
row,Compound,growth
1,Cc1ccc(OCCOCCOCCOCCOc2ccc(C)n(O)c2=S)c(=S)n1O,36.8% (inactive)
2,CCN(CC)CCCC(Nc1c2ccc(Cl)cc2nc2ccc(OC)cc12)c1ccncc1 (centres undefined),65.7% (inactive)
3,COc1cccc(C2C3=C(COC3=O)N(CCO)c3cc4c(cc32)OCCO4)c1 (centres undefined),27.6% (inactive)
4,CN(C)CC1C(=O)O[C@H]2[C@H]1CC/C(COC(=O)NCc1ccc(Cn3c(=O)sn(CCCI)c3=O)cc1)=C\CC[C@@]1(C)O[C@@H]21 (some centres undefined),-87.2% (active)
5,CC(C)=CC(=O)C1C(=O)c2ccccc2C1=O,88.5% (inactive)
6,Cn1cc(-c2ccc3c(Nc4cccc(NC(=O)Nc5cccc(F)c5)c4)ncnc3c2)cn1,53.6% (inactive)
7,COc1cc2c(c(OC)c1OC)C(=O)CC(c1cccc(C(=O)Nc3ccc(Br)cc3)c1)O2 (centres undefined),-8.2% (active)
8,COc1cc2nc3cc([N+](=O)[O-])ccc3c(NCCCNCCO)c2cc1OC,-46.4% (active)
9,CCOC(=O)C1=CCC(n2cc(F)c(=O)[nH]c2=O)O1 (centres undefined),107% (inactive)
10,Cc1nc2sc(C(=O)Nc3ccccc3)c(N)c2cc1C(O)c1ccccc1 (centres undefined),63.7% (inactive)
11,C=C(CNCCO)[C@@H]1CC[C@]2(CO)CC[C@]3(C)[C@H](CC[C@@H]4[C@@]5(C)CCC(NCCO)C(C)(C)[C@@H]5CC[C@]43C)[C@@H]12 (some centres undefined),65.5% (inactive)
12,COC(=O)CCc1c(/C=C2\N=C(c3ccc[nH]3)C=C2OC)[nH]c(C)c1C(=O)OCc1ccccc1,-9.37% (active)
13,CSc1nc(N)c2c(n1)NC(c1ccccc1)C1CCc3ccccc3C1=N2 (centres undefined),51.2% (inactive)
14,CC(CN)[C@@H]1CC[C@]2(CO)CC[C@]3(C)[C@H](CC[C@@H]4[C@@]5(C)CCC(NCCO)C(C)(C)[C@@H]5CC[C@]43C)[C@@H]12 (some centres undefined),61.6% (inactive)
15,O=S(=O)(c1ccc(NCSc2nc3ccccc3s2)cc1)c1ccc(NCSc2nc3ccccc3s2)cc1,70.7% (inactive)
16,COc1ccc(Cn2cc(C(=O)N=Nc3c(O)[nH]c4ccc(Br)cc34)nn2)cc1,114% (inactive)
17,Oc1ccc(C(c2ccc(O)cc2)c2ccc(Cl)cn2)cc1,-8.51% (active)
18,O=C(Nc1cccc(Cn2c(=O)[nH]c3ccc(Oc4ncccn4)cc3c2=O)c1)c1cccc(Cl)c1,75.4% (inactive)
19,Cc1ccc(C(=O)Nc2ccc(CN3CCN(C)CC3)c(C(F)(F)F)c2)cc1C#Cc1cnc(N)c2ccccc12,-14.8% (active)
20,C[C@H]1c2ccccc2CN1CCCOc1cc2c(cc1OCC1CC1)C1(CCCC1)C(N)=N2,23.2% (inactive)

row,Compound,growth
1,CC1=C2[C@@H](CC1)[C@]1(C)O[C@@](C(C)C)(C[C@H]1OC(=O)CO)[C@H]2OC(=O)CCCc1ccccc1,37.4% (inactive)
2,Oc1ccc(Cc2ccc(O)c3ncccc23)c2cccnc12,-25.9% (active)
3,C=C(c1ccc(OC)c(/C=C/C(=O)c2cc(OC)c(OC)c(OC)c2)c1)c1cc(OC)c(OC)c(OC)c1,40.2% (inactive)
4,COc1ccc(-c2nc(SCCC(C)C)nc(N/N=C(/C)c3ccc(N)cc3)c2C#N)cc1,96.8% (inactive)
5,CCCCC1=C(Br)C(=O)c2ncccc2C1=O,46.2% (inactive)
6,COc1ccc(/C(C)=C(\c2ccc(Cl)cc2)c2ccc(OCCCN(C)C)cc2)cc1,62.5% (inactive)
7,CC(=O)/C(Br)=C/c1ccc(Br)o1,33.8% (inactive)
8,CC(C)n1nc(-c2ccc3oc(N)nc3c2)c2c(N)ncnc21,-40% (active)
9,CCCNNC(=O)c1ccc(CNC(=O)/C=C/c2ccccc2)cc1,25.6% [2.5 µM] (inactive)
10,O=C(Nc1ncc(Cc2ccc(Cl)cc2)s1)C1=NCCCCN1,119% (inactive)
11,COc1cc2c(c(OC)c1OC)CCC(c1cccc(C(=O)Nc3ccc([N+](=O)[O-])cc3)c1)O2 (centres undefined),42.6% (inactive)
12,C=CCn1c(SCC(=O)Nc2ccc(C(=O)/C=C/c3ccc(Cl)cc3)cc2)nnc1-c1ccccc1,93.2% (inactive)
13,c1ccc(Cn2cc3c(c2)-c2nc(Nc4ccccc4)ncc2CC3)cc1,50.4% [100 µM] (inactive)
14,Clc1nc(N2CCC[N+]3(CC2)CC[N+]2(CCCNCC2)CC3)nc(N2CCC[N+]3(CC2)CC[N+]2(CCCNCC2)CC3)n1 (centres undefined),131% (inactive)
15,C#C[C@]1(O)CC[C@H]2[C@@H]3CC=C4c5sc(-c6ccccc6)nc5CC[C@]4(C)[C@H]3CC[C@@]21C,77% (inactive)
16,CCOC(=O)c1ccc2c(c1)[n+](=O)c(C(C)=O)c(C(F)(F)F)n2[O-],-29.9% (active)
17,COc1ccc2c(O)cc3c(c2c1)[C@H](CCl)CN3C(=O)c1cc2cc(NC(=O)CCN3CCOCC3)ccc2[se]1,94.8% (inactive)
18,O=C(/C=C/C12c3ccccc3C(c3ccccc31)C1C(=O)NC(=O)C12)c1cccs1 (centres undefined),37.1% (inactive)
19,O=C1c2cccnc2C(=O)c2c1c(C(=O)OCCCN1CCOCC1)c1ccccn21,-20.6% (active)
